The campaign covered roughly 5,500 compounds. About 2,000 (36%) were called active. About 18% were inconclusive and are not listed. Cut-off read from the data, not from the text of the source: active = normalized growth mostly below about 0.91 (no sharp cut-off); inconclusive = no clear call, values can overlap the other calls; inactive = mostly above about 0.92. The list shows a part of the results.
Experiment: chemical genetic growth profiling, strain panel (AID 1159580);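 note: tested at 20 µM; growth read once vehicle control cultures reached saturation at 30 °C; 1 = growth at the plate median or of vehicle wells; lower values mean less growth of the strain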
Details: growth OD
[1] = S. cerevisiae deletion strains, locus YAL013W, strain DEP1, hits give low values
[2] = S. cerevisiae deletion strains, locus YBR229C, strain ROT2, hits give low values
[3] = S. cerevisiae deletion strains, locus YDL101C, strain DUN1, hits give low values
[4] = S. cerevisiae deletion strains, locus YDL134C, strain PPH21, hits give low values
[5] = S. cerevisiae deletion strains, locus YDR150W, strain NUM1, hits give low values
[6] = S. cerevisiae deletion strains, locus YEL061C, strain CIN8, hits give low values
[7] = S. cerevisiae deletion strains, locus YGR078C, strain PAC10, hits give low values
[8] = S. cerevisiae deletion strains, locus YHR030C, strain SLT2, hits give low values
[9] = S. cerevisiae deletion strains, locus YHR087W, strain rtc3, hits give low values
[10] = S. cerevisiae deletion strains, locus YJL187C, strain SWE1, hits give low values
[11] = S. cerevisiae deletion strains, locus YJR043C, strain POL32, hits give low values
[12] = S. cerevisiae deletion strains, locus YJR075W, strain HOC1, hits give low values
[13] = S. cerevisiae deletion strains, locus YLR039C, strain RIC1, hits give low values
[14] = S. cerevisiae deletion strains, locus YLR058C, strain SHM2 (second series), hits give low values
[15] = S. cerevisiae deletion strains, locus YLR085C, strain ARP6, hits give low values
[16] = S. cerevisiae deletion strains, locus YLR262C, strain YPT6, hits give low values
[17] = S. cerevisiae deletion strains, locus YML094W, strain GIM5, hits give low values
[18] = S. cerevisiae deletion strains, locus YMR219W, strain ESC1, hits give low values
[19] = S. cerevisiae deletion strains, locus YMR263W, strain SAP30, hits give low values
[20] = S. cerevisiae deletion strains, locus YNL153C, strain GIM3, hits give low values
[21] = S. cerevisiae deletion strains, locus YNL298W, strain CLA4 (second series), hits give low values
[22] = S. cerevisiae deletion strains, locus YNL322C, strain KRE1, hits give low values
[23] = S. cerevisiae deletion strains, locus YNR030W, strain Alg12, hits give low values
[24] = S. cerevisiae deletion strains, locus YOL006C, strain TOP1, hits give low values
[25] = S. cerevisiae deletion strains, locus YPL055C, strain LGE1, hits give low values
[26] = S. cerevisiae deletion strains, locus YPL241C, strain CIN2, hits give low values
[27] = S. cerevisiae deletion strains, locus YPR135W, strain CTF4, hits give low values

Measured: normalized growth

O=[N+]([O-])c1ccc(C2N(Cc3ccccc3)CCC3CCCCN32)cc1 (stereo unspecified)
inactive: [1] 1 | [2] 0.998 | [3] 1 | [4] 1.01 | [5] 0.997 | [6] 0.983 | [7] 1.01 | [8] 0.954 | [9] 0.985 | [10] 0.999 | [11] 1.01 | [12] 0.966 | S. cerevisiae deletion strains, locus YKL190W, strain CNB1, hits give low values 1.01 | [13] 1 | [14] 1.01 | [15] 1.02 | [16] 0.908 | [17] 0.983 | [18] 0.988 | [19] 0.998 | [20] 1.01 | [21] 1.01 | [22] 1.01 | [23] 1.02 | [24] 0.972 | [25] 0.985 | [26] 0.995 | [27] 1.03

COP(=S)(OC)Oc1cc(Cl)c(Cl)cc1Cl
active: [8] 0.127 | S. cerevisiae deletion strains, locus YHR079C, strain IRE1, hits give low values 0.163 | S. cerevisiae deletion strains, locus YJL095W, strain BCK1, hits give low values 0.163 | S. cerevisiae deletion strains, locus YJR066W, strain TOR1, hits give low values 0.08 | S. cerevisiae deletion strains, locus YLR113W, strain HOG1, hits give low values 0.163 | S. cerevisiae deletion strains, locus YNL183C, strain NPR1, hits give low values 0.0646 | S. cerevisiae deletion strains, locus YOR231W, strain MKK1, hits give low values 0.152 | S. cerevisiae deletion strains, locus YPL256C, strain CLN2, hits give low values 0.151

COc1cc(Cl)c(Cl)cc1Cl
inactive: [1] 0.991 | [2] 1 | [3] 0.997 | [4] 0.997 | [5] 1.01 | [6] 0.992 | [7] 1 | S. cerevisiae deletion strains, locus YGR229C, strain SMI1, hits give low values 0.997 | [8] 0.94 | [9] 1.01 | [10] 0.999 | [11] 0.974 | [12] 1.03 | [13] 0.986 | [14] 0.994 | [15] 1.06 | [16] 0.96 | [17] 1.03 | [18] 1.01 | [19] 1.01 | S. cerevisiae deletion strains, locus YMR307W, strain GAS1, hits give low values 1.06 | [20] 0.983 | [21] 0.948 | [22] 1.01 | [23] 0.98 | [24] 0.949 | [25] 1.1 | [26] 1.02 | [27] 0.91 | S. cerevisiae strains, strain wild type, hits give low values 0.981
